Several values for one entry are separate records, joined by “and”; a condition that tells them apart may be missing. Identical values can stand only once. Records with an inconclusive call do not appear. Activity calls are given as the source filed them. Unless noted, calls come from the whole dose curve; as a rule, active = well fitted curve in the direction sought with a large enough effect in the repeat runs; inconclusive = weak or mixed curves; inactive = no such curve, though single readings can be large; an effect the other way counts as inactive or inconclusive.
Assays:
[1] = qHTS assay to identify small molecule antagonists of the retinoid acid receptor (RAR) signaling pathway - cell viability counter screen (AID 1159551); note: nearly all actives have a fitted effect of over 35% in size
Procedure, shortened: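 C3RL4 RARE-luciferase line; cpds + retinol 1 uM final, 6 h, 37 C/5% CO2; CellTiter-Glo ATP luminescence, 30 min RT.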

[2] = qHTS assay to identify small molecule antagonists of the retinoic acid receptor (RAR) signaling pathway (AID 1159552; note: nearly all actives have a fitted effect of over 50% in size; note: potency is the fitted concentration of half-maximal effect)
Procedure, shortened: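 Test chemicals and DMSO controls were pin-transferred onto C3RL4 cells a day after seeding; retinol (1 uM final) followed at once. Luminescent reporter output was quantified after 6 hr of co-incubation and 30 min with detection reagent.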

[3] = qHTS assay to identify small molecule agonists of the retinoic acid receptor (RAR) signaling pathway (AID 1159553)
Procedure, shortened: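 RARE-luc C3RL4 cells; overnight attachment 37 C/5% CO2; compound (DMSO) 6 hr; luciferase reagent, 30 min RT; luminescence read-out.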

[4] = biological target: Luciferin 4-monooxygenase (Photinus pyralis) (UniProt P08659); assay: qHTS assay to identify small molecule inhibitors of firefly luciferase (AID 1224835); note: nearly all actives have a fitted effect of over 25% in size; note: potency is the fitted concentration of half-maximal effect; for activity change, negative = inhibition: series mostly up to about 120 µM
Luciferin 4-monooxygenase (Photinus pyralis), sequence (P08659 whole entry, looked up): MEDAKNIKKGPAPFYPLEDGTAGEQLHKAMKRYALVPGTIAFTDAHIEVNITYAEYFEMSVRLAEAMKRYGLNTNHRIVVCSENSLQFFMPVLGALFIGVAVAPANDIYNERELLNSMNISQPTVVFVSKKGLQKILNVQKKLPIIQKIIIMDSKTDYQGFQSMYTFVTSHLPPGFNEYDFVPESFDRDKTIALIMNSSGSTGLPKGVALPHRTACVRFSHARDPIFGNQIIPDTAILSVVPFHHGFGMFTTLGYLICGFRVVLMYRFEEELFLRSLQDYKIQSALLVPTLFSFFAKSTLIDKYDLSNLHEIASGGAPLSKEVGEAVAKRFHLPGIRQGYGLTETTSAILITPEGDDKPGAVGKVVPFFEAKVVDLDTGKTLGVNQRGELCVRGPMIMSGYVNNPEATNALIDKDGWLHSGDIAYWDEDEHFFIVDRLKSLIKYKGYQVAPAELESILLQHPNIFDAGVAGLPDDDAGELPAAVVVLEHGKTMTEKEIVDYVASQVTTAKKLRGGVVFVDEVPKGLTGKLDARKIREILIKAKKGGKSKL
Procedure, shortened: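 Inhibition of purified Photinus luciferase is measured by luminescence. Substrate levels (D-luciferin, ATP) sit at their KM values. Each compound is tested in a concentration series.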

[5] = qHTS assay to identify small molecule agonists of the constitutive androstane receptor (CAR) signaling pathway - cell viability counter screen (AID 1224836); note: series mostly up to about 92 µM; nearly all actives have a fitted effect of over 45% in size
Procedure, shortened: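 23 h treatment, 37 C, 5% CO2. Cell line: HepG2 stably expressing hCAR with a CYP2B6-2.2kb construct. Co-treatment: PK11195, 0.75 uM final. Read-out: CellTiter-Fluor fluorescence intensity.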

[6] = qHTS assay to identify small molecule antagonists of the constitutive androstane receptor (CAR) signaling pathway - cell viability counter screen (AID 1224837); note: series mostly up to about 92 µM; nearly all actives have a fitted effect of over 45% in size
Procedure, shortened: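 Read-out: CellTiter-Fluor fluorescence after 23 hr at 37 C/5% CO2. Cells: HepG2 double-stable for hCAR and CYP2B6-2.2kb. Compounds tested at 15 concentrations in the presence of CITCO, final concentration 50 nM.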

[7] = biological target: Nuclear receptor subfamily 1 group I member 3 (Homo sapiens) (UniProt Q14994); assay: qHTS assay to identify small molecule antagonists of the constitutive androstane receptor (CAR) signaling pathway (AID 1224838);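 note: HepG2 cells stably expressing hCAR with CYP2B6 luciferase reporter stimulated by CITCO; nearly all actives have a fitted effect of over 40% in size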; note: potency is the fitted concentration of half-maximal effect
Nuclear receptor subfamily 1 group I member 3 (Homo sapiens), sequence (Q14994 whole entry, looked up): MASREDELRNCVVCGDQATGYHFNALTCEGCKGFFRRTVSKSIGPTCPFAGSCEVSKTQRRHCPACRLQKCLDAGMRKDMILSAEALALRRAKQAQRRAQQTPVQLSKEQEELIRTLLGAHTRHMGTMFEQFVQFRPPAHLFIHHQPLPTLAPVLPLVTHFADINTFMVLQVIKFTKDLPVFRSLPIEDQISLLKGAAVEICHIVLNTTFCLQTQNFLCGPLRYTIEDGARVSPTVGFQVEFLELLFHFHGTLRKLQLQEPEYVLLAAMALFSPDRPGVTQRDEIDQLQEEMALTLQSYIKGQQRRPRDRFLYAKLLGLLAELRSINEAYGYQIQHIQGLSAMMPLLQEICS
Procedure, shortened: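 Read-out: ONE-Glo luciferase luminescence after 30 min at room temperature. HepG2-CYP2B6-hCAR double-stable cells, compounds in 15-point titration plus 50 nM CITCO final, 24 h at 37 C/5% CO2.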

[8] = biological target: Nuclear receptor subfamily 1 group I member 3 (Homo sapiens) (UniProt Q14994); assay: qHTS assay to identify small molecule agonists of the constitutive androstane receptor (CAR) signaling pathway (AID 1224839); note: nearly all actives have a fitted effect of over 15% in size; note: potency is the fitted concentration of half-maximal effect;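 for activation: HepG2 cells stably carrying human CAR and a CYP2B6 luciferase reporter; series mostly up to about 92 µM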
Procedure, shortened: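 Compounds tested at 15 concentrations on HepG2 cells stably harbouring hCAR and CYP2B6-2.2kb reporter constructs, co-treated with PK11195 (0.75 uM final), 24 h at 37 C; luminescent reporter signal quantified.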

[9] = qHTS assay to identify small molecule antagonists of the estrogen related receptor signaling pathway with the pleiotropic PPARgamma coactivator (PGC) from Tox21 10K library - cell viability counter screen (AID 1224840; active = well fitted cell-killing curve with a large enough effect in the repeat runs, not every such curve was filed as active; note: nearly all actives have a fitted effect of over 40% in size; note: potency is the fitted concentration of half-maximal effect)
Procedure, shortened: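 Fluorescence read-out of CellTiter-Fluor viability reagent, added after cells had been exposed to compound in DMSO for 17.5 h at 37 C; 30 min development at 37 C/5% CO2. Cells: PGC/ERR line, 2,000/well.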

[10] = qHTS assay to identify small molecule antagonists of the estrogen related receptor signaling pathway with the pleiotropic PPARgamma coactivator (PGC) from Tox21 10K library (AID 1224841; call rule not given here; note: actives are mostly falling curves and most rising ones were filed inactive; nearly all actives have a fitted effect of over 50% in size; note: potency is the fitted concentration of half-maximal effect; for activity, negative = inhibition: series mostly up to about 92 µM)
Procedure, shortened: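 Luminescence read-out (One-Glo luciferase reagent, 30 min at room temperature) from PGC/ERR cells exposed to DMSO-dissolved test compounds for 18 h at 37 C; cells, 2,000 per well, had been preincubated 6 h before compound transfer.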

[11] = qHTS assay to identify small molecule agonists of the estrogen related receptor signaling pathway with the pleiotropic PPARgamma coactivator (PGC) from Tox21 10K library (AID 1224842); note: nearly all actives have a fitted effect of over 15% in size
Procedure, shortened: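 Luminescence from One-Glo (30 min, room temperature) measured after PGC/ERR cells had 18 h at 37 C with pinned compound (23 nL in DMSO). Cells had been seeded at 2,000 per well and pre-incubated 6 h.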

[12] = biological target: Thyrotropin receptor (Homo sapiens) (UniProt P16473); assay: qHTS assay to identify small molecule agonists of the thyroid stimulating hormone receptor (TSHR) signaling pathway (AID 1224843; calls by dose curve; note: nearly all actives have a fitted effect of over 45% in size)
Thyrotropin receptor (Homo sapiens), sequence (P16473 whole entry, looked up): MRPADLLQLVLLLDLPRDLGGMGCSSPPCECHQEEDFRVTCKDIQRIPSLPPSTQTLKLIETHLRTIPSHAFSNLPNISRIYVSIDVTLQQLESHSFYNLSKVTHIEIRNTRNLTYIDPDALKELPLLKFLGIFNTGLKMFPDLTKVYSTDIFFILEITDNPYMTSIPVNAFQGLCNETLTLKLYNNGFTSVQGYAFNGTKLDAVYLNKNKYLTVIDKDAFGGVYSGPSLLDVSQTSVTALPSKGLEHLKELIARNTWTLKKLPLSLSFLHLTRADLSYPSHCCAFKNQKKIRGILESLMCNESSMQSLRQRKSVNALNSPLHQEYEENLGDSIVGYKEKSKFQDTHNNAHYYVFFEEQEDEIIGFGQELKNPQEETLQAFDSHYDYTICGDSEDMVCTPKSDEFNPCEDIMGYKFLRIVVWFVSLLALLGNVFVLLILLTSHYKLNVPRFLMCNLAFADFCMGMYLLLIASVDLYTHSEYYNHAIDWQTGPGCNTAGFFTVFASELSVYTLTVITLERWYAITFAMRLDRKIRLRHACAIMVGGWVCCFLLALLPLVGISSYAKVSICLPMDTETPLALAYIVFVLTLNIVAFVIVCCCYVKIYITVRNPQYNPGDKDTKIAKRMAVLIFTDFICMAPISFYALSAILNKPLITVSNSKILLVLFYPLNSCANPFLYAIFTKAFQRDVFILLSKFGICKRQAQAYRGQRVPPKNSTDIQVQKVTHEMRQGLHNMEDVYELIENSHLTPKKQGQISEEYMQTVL
Procedure, shortened: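 Agonist activity read as cAMP rise via d2/cryptate HTRF competition, 1 h room-temperature detection, in HEK293 cells expressing TSHR. Fifteen-point titrations, each run in triplicate, with a 30 min room-temperature incubation beforehand.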

[13] = qHTS assay to identify small molecule agonists of the hypoxia (HIF-1) signaling pathway - cell viability counter screen (AID 1224844; calls by dose curve; note: nearly all actives have a fitted effect of over 50% in size; note: potency is the fitted concentration of half-maximal effect)
Procedure, shortened: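 CellTiter-Glo luminescence read-out, 30 min RT, taken in the same wells as the beta-lactamase HRE reporter assay; HRE-bla ME-180 cells, 0.5% dialyzed FBS, 17 hr compound treatment at 37C, 5% CO2.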

[14] = qHTS assay to identify small molecule antagonists of the estrogen related receptor (ERR) signaling pathway from Tox21 library - cell viability counter screen (AID 1224834); note: nearly all actives have a fitted effect of over 30% in size; note: potency is the fitted concentration of half-maximal effect
Procedure, shortened: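 Multiplexed viability counter screen in ERR cells: 17.5 h compound exposure at 37 C, CellTiter-Fluor added, 30 min at 37 C/5% CO2, fluorescence read.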
% is set by controls: 0 for no effect and ±100 for the full control effect.

COc1ccc(/C(=C/C(=O)N2CCOCC2)c2ccc(Cl)cc2)cc1OC
inactive: Potency [1] | Potency [2] | Potency [3] | Potency [4] | Potency [5] | Potency [6] | Potency [7] | Potency [8] | Potency [9] | Potency [10] | Potency [11] | Potency [12] | Potency [13]

C=CCOC(N)=O
inactive: Potency [1] | Potency [2] | Potency [14] | Potency [4] | Potency [5] | Potency [6] | Potency [7] | Potency [8] | Potency [9] | Potency [10] | Potency [11] | Potency [12] | Potency [13]

Cn1cc(C2=C(c3cn(C4CCN(Cc5ccccn5)CC4)c4ccccc34)C(=O)NC2=O)c2ccccc21
active: Potency [14] 11.9 µM
inactive: Potency [1] | Potency [2] | Potency [3] | Potency [4] | Potency [6] | Potency [12] | Potency [13]

CC(c1ccc(O)cc1)c1ccc(O)cc1
active: Potency [4] 74.7 µM and 44.8 µM | Potency [8] 51.1 µM and 30.6 µM
inactive: Potency [1] | Potency [2] | Potency [14] | Potency [5] | Potency [6] | Potency [7] | Potency [9] | Potency [10] | Potency [11] | Potency [12] | Potency [13]

O=[N+]([O-])c1ccc2ccc3cccc4ccc1c2c34
inactive: Potency [1] | Potency [2] | Potency [3] | Potency [4] | Potency [5] | Potency [6] | Potency [8] | Potency [9]
active: Potency [7] 4.85 µM | Potency [13] 34.7 µM

O=c1oc2ccccc2c(O)c1Cc1c(O)c2ccccc2oc1=O
inactive: Potency [1] | Potency [2] | Potency [3] | Potency [14] | Potency [5] | Potency [6] | Potency [9] | Potency [11] | Potency [13]

ClC1=C(Cl)C2(Cl)C3C(Cl)C(Cl)CC3C1(Cl)C2(Cl)Cl (stereo not given)
active: Potency [2] 54.5 µM | Potency [14] 68.4 µM | Potency [8] 3.05 µM and 15.4 µM | Potency [9] 61.1 µM | Potency [10] 60.9 µM and 43.3 µM | Potency [13] 21.8 µM
inactive: Potency [1] | Potency [4] | Potency [5] | Potency [6] | Potency [7] | Potency [11]

Cc1cc(C(F)(C(F)(F)F)C(F)(F)F)ccc1NC(=O)c1cccc(I)c1C(=O)NC(C)(C)CS(C)(=O)=O
inactive: Potency [1] | Potency [2] | Potency [3] | Potency [14] | Potency [4] | Potency [5] | Potency [8] | Potency [9] | Potency [12]

Brc1c(Br)c(Br)c(Oc2c(Br)c(Br)c(Br)c(Br)c2Br)c(Br)c1Br
inactive: activity change, negative = cytotoxicity [1] 2.15% [at 19 µM] | activity, negative = inhibition [2] -8.07% [at 19 µM] | viability change, negative = cytotoxic [14] 0.115% [at 19 µM] | activity change, negative = inhibition [4] 1.46% [at 23.6 µM] | viability change, negative = cytotoxic [5] -2.08% [at 19 µM] | activity change, negative = cytotoxicity [6] 5.53% [at 19 µM] | activity, negative = inhibition [7] -4.8% [at 19 µM] | activation [8] -0.206% [at 19 µM] | viability change, negative = cytotoxic [9] 10.1% [at 19 µM] | activity, negative = inhibition [10] 39.4% [at 19 µM] | activation [11] 1.27% [at 19 µM] | activation [12] -5.88% [at 19 µM] | activity change, negative = cytotoxicity [13] 12% [at 15.8 µM]
